According to PubChem BioAssay AID1159580 (chemical genetic matrix, 2015):
Out of some 5,500 compounds screened, about 2,000 (36%) were called active. Roughly 18% stayed inconclusive and do not appear here. Cut-off read from the data, not from the text of the source: active = normalized growth mostly below about 0.91 (no sharp cut-off); inconclusive = no clear call, values can overlap the other calls; inactive = mostly above about 0.92. This is one part of the list.

Test: chemical genetic growth profiling, strain panel (AID 1159580);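 note: tested at 20 µM; growth read once vehicle control cultures reached saturation at 30 °C; 1 = growth at the plate median or of vehicle wells; lower values mean less growth of the strain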
Settings: growth OD
[1] = S. cerevisiae deletion strains, locus YDL101C, strain DUN1, hits give low values
[2] = S. cerevisiae deletion strains, locus YHR030C, strain SLT2, hits give low values
[3] = S. cerevisiae deletion strains, locus YAL013W, strain DEP1, hits give low values
[4] = S. cerevisiae deletion strains, locus YBR229C, strain ROT2, hits give low values
[5] = S. cerevisiae deletion strains, locus YDR150W, strain NUM1, hits give low values
[6] = S. cerevisiae deletion strains, locus YEL061C, strain CIN8, hits give low values
[7] = S. cerevisiae deletion strains, locus YGR078C, strain PAC10, hits give low values
[8] = S. cerevisiae deletion strains, locus YHR087W, strain rtc3, hits give low values
[9] = S. cerevisiae deletion strains, locus YJR043C, strain POL32, hits give low values
[10] = S. cerevisiae deletion strains, locus YJR075W, strain HOC1, hits give low values
[11] = S. cerevisiae deletion strains, locus YLR039C, strain RIC1, hits give low values
[12] = S. cerevisiae deletion strains, locus YLR058C, strain SHM2 (second series), hits give low values
[13] = S. cerevisiae deletion strains, locus YLR085C, strain ARP6, hits give low values
[14] = S. cerevisiae deletion strains, locus YLR262C, strain YPT6, hits give low values
[15] = S. cerevisiae deletion strains, locus YML094W, strain GIM5, hits give low values
[16] = S. cerevisiae deletion strains, locus YMR219W, strain ESC1, hits give low values
[17] = S. cerevisiae deletion strains, locus YMR263W, strain SAP30, hits give low values
[18] = S. cerevisiae deletion strains, locus YNL153C, strain GIM3, hits give low values
[19] = S. cerevisiae deletion strains, locus YNL298W, strain CLA4 (second series), hits give low values
[20] = S. cerevisiae deletion strains, locus YNL322C, strain KRE1, hits give low values
[21] = S. cerevisiae deletion strains, locus YNR030W, strain Alg12, hits give low values
[22] = S. cerevisiae deletion strains, locus YOL006C, strain TOP1, hits give low values
[23] = S. cerevisiae deletion strains, locus YPL055C, strain LGE1, hits give low values
[24] = S. cerevisiae deletion strains, locus YPL241C, strain CIN2, hits give low values
[25] = S. cerevisiae deletion strains, locus YPR135W, strain CTF4, hits give low values

Measured: normalized growth

Cc1ccc(Sc2ncccc2NS(=O)(=O)c2ccc(Cl)cc2)cc1
active: [2] 0.839 | S. cerevisiae deletion strains, locus YLR113W, strain HOG1, hits give low values 0.809 | S. cerevisiae deletion strains, locus YPL256C, strain CLN2, hits give low values 0.827
inactive: S. cerevisiae deletion strains, locus YAR019C, strain CDC15, hits give low values 0.933 | S. cerevisiae deletion strains, locus YBL105C, strain PKC1, hits give low values 0.924 | S. cerevisiae deletion strains, locus YBR135W, strain CKS1, hits give low values 0.935 | S. cerevisiae deletion strains, locus YBR136W, strain MEC1, hits give low values 0.922 | S. cerevisiae deletion strains, locus YBR160W, strain CDC28, hits give low values 0.934 | S. cerevisiae deletion strains, locus YDL017W, strain CDC7, hits give low values 0.937 | S. cerevisiae deletion strains, locus YDL028C, strain MPS1, hits give low values 0.932 | [1] 0.947 | S. cerevisiae deletion strains, locus YDL108W, strain KIN28, hits give low values 0.919 | S. cerevisiae deletion strains, locus YDL132W, strain cdc53, hits give low values 0.932 | S. cerevisiae deletion strains, locus YDL214C, strain PRR2, hits give low values 0.852 | S. cerevisiae deletion strains, locus YDR052C, strain DBF4, hits give low values 0.952 | S. cerevisiae deletion strains, locus YDR054C, strain cdc34, hits give low values 0.922 | S. cerevisiae deletion strains, locus YDR226W, strain ADK1, hits give low values 0.938 | S. cerevisiae deletion strains, locus YDR477W, strain SNF1, hits give low values 0.881 | S. cerevisiae deletion strains, locus YER123W, strain YCK3, hits give low values 0.823 | S. cerevisiae deletion strains, locus YER133W, strain GLC7, hits give low values 0.855 | S. cerevisiae deletion strains, locus YFL009W, strain cdc4, hits give low values 0.935 | S. cerevisiae deletion strains, locus YFL029C, strain CAK1, hits give low values 0.931 | S. cerevisiae deletion strains, locus YFR003C, strain YPI1, hits give low values 0.929 | S. cerevisiae deletion strains, locus YFR019W, strain FAB1, hits give low values 0.923 | S. cerevisiae deletion strains, locus YFR028C, strain CDC14, hits give low values 0.926 | S. cerevisiae deletion strains, locus YGR040W, strain KSS1, hits give low values 0.858 | S. cerevisiae deletion strains, locus YGR052W, strain FMP48, hits give low values 0.907 | S. cerevisiae deletion strains, locus YGR092W, strain DBF2, hits give low values 0.826 | S. cerevisiae deletion strains, locus YHR079C, strain IRE1, hits give low values 0.87 | S. cerevisiae deletion strains, locus YHR082C, strain KSP1, hits give low values 0.845 | S. cerevisiae deletion strains, locus YHR205W, strain SCH9, hits give low values 0.852 | S. cerevisiae deletion strains, locus YIL147C, strain SLN1, hits give low values 0.917 | S. cerevisiae deletion strains, locus YJL095W, strain BCK1, hits give low values 0.909 | S. cerevisiae deletion strains, locus YJL128C, strain PBS2, hits give low values 0.88 | S. cerevisiae deletion strains, locus YJL157C, strain FAR1, hits give low values 0.856 | S. cerevisiae deletion strains, locus YJR016C, strain ILV3, hits give low values 0.919 | S. cerevisiae deletion strains, locus YJR066W, strain TOR1 (second series), hits give low values 0.851 | S. cerevisiae deletion strains, locus YJR066W, strain TOR1, hits give low values 0.882 | S. cerevisiae deletion strains, locus YKL048C, strain ELM1, hits give low values 0.888 | S. cerevisiae deletion strains, locus YKL067W, strain YNK1, hits give low values 0.894 | S. cerevisiae deletion strains, locus YKL101W, strain HSL1, hits give low values 0.884 | S. cerevisiae deletion strains, locus YKL193C, strain SDS22, hits give low values 0.932 | S. cerevisiae deletion strains, locus YKL203C, strain TOR2, hits give low values 0.928 | S. cerevisiae deletion strains, locus YLR133W, strain CKI1, hits give low values 0.894 | S. cerevisiae deletion strains, locus YLR403W, strain SFP1, hits give low values 0.861 | S. cerevisiae deletion strains, locus YML070W, strain DAK1, hits give low values 0.849 | S. cerevisiae deletion strains, locus YMR001C, strain CDC5, hits give low values 0.928 | S. cerevisiae deletion strains, locus YMR205C, strain PFK2 (second series), hits give low values 0.888 | S. cerevisiae deletion strains, locus YMR277W, strain FCP1, hits give low values 0.934 | S. cerevisiae deletion strains, locus YNL006W, strain LST8, hits give low values 0.947 | S. cerevisiae deletion strains, locus YNL020C, strain ARK1, hits give low values 0.879 | S. cerevisiae deletion strains, locus YNL161W, strain CBK1, hits give low values 0.929 | S. cerevisiae deletion strains, locus YNL183C, strain NPR1, hits give low values 0.897 | S. cerevisiae deletion strains, locus YNL207W, strain RIO2, hits give low values 0.924 | S. cerevisiae deletion strains, locus YNL222W, strain SSU72, hits give low values 0.933 | S. cerevisiae deletion strains, locus YNL307C, strain MCK1 (second series), hits give low values 0.885 | S. cerevisiae deletion strains, locus YOL078W, strain AVO1, hits give low values 0.94 | S. cerevisiae deletion strains, locus YOL136C, strain PFK27, hits give low values 0.854 | S. cerevisiae deletion strains, locus YOR061W, strain CKA2, hits give low values 0.85 | S. cerevisiae deletion strains, locus YOR119C, strain RIO1, hits give low values 0.912 | S. cerevisiae deletion strains, locus YOR231W, strain MKK1, hits give low values 0.891 | S. cerevisiae deletion strains, locus YOR329C, strain SCD5, hits give low values 0.929 | S. cerevisiae deletion strains, locus YPL031C, strain PHO85, hits give low values 0.866 | S. cerevisiae deletion strains, locus YPL153C, strain RAD53, hits give low values 0.863 | S. cerevisiae deletion strains, locus YPL204W, strain HRR25, hits give low values 0.884 | S. cerevisiae deletion strains, locus YPL209C, strain IPL1, hits give low values 0.934 | S. cerevisiae deletion strains, locus YPR025C, strain CCL1, hits give low values 0.933 | S. cerevisiae deletion strains, locus YPR106W, strain ISR1, hits give low values 0.925 | S. cerevisiae deletion strains, locus YPR111W, strain DBF20, hits give low values 0.924 | S. cerevisiae deletion strains, strain NNK1, hits give low values 0.92 | S. cerevisiae deletion strains, strain TSCII, hits give low values 0.928

Cc1ccc(Sc2ncccc2C(=O)NCC(=O)O)cc1
inactive: [3] 1.03 | [4] 1.02 | [1] 1.04 | S. cerevisiae deletion strains, locus YDL134C, strain PPH21, hits give low values 0.999 | [5] 1.03 | [6] 1.01 | [7] 1.04 | [2] 1.06 | [8] 0.994 | [9] 0.962 | [10] 1.02 | [11] 1 | [12] 1.02 | [13] 1.02 | [14] 1.01 | [15] 0.992 | [16] 1.01 | [17] 1.02 | [18] 1.03 | [19] 1.02 | [20] 1.01 | [21] 1.02 | [22] 1.04 | [23] 1.01 | [24] 0.996 | [25] 1.08

CCSc1ncccc1C(=O)N[C@@H](CCSC)C(=O)OC
inactive: [3] 0.994 | [4] 0.996 | [1] 0.98 | [5] 0.906 | [6] 1.02 | [7] 0.993 | S. cerevisiae deletion strains, locus YGR229C, strain SMI1, hits give low values 1 | [2] 0.979 | [8] 1 | [9] 0.98 | [10] 1.01 | S. cerevisiae deletion strains, locus YKL190W, strain CNB1, hits give low values 1.01 | [11] 1 | [12] 1.01 | [13] 1.04 | [14] 1.02 | [15] 1.03 | [16] 1.01 | [17] 1.01 | S. cerevisiae deletion strains, locus YMR307W, strain GAS1, hits give low values 1.02 | [18] 0.999 | [19] 1.01 | [20] 1.01 | [21] 0.997 | [22] 1 | [23] 1.09 | [24] 1.01 | [25] 0.91 | S. cerevisiae strains, strain wild type, hits give low values 1
